Data from paper PMC10726135, “HNF4α isoforms regulate the circadian balance between carbohydrate and lipid metabolism in the liver”.
In all, about 18,000 sequences were measured (“log2 normalized intensity”: median about 0.39, highest 2% from about 6.6 on). Many of the other results were omitted from the sample, so the highest values are more common in it than they were.

target: T1, HNF4alpha2 (COS-7 nuclear extract) (Homo sapiens, UniProt P41235 1-474); test: protein-binding microarray; COS-7 nuclear extract on double-stranded Agilent 4x180k PBM; binding buffer, salt, pH and temperature not given in the material; high values mean tight binding; conditions: chain copies: 2; label: 3' end of strand 1 on the slide; dsDNA, one strand shown
T1 sequence: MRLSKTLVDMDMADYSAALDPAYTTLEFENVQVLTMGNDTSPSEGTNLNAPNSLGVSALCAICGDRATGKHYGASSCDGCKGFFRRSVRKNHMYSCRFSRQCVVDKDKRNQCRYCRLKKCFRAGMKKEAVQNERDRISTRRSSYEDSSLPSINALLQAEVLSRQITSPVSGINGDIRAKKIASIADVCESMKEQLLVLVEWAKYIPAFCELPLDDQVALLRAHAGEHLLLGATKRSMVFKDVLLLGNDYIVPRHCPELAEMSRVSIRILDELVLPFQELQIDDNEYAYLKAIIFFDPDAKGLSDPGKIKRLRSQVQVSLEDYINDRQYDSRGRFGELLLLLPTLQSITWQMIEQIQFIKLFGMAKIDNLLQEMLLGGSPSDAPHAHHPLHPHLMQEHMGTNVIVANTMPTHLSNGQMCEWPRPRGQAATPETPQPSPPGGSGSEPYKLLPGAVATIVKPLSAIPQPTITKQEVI
Procedure, shortened: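 A custom Agilent SurePrint G3 4x180k array, spotted in quadruplicate with ~44,000 test sequences as ~60-nt oligonucleotides made double-stranded, was incubated with nuclear extracts. The extracts came from COS-7 cells transiently transfected by CaPO4 with a human HNF4α isoform expression vector. Bound HNF4α was imaged on an Agilent G2565CA scanner at 2-µm resolution, and the binding signal was taken as Agilent software's background-corrected, normalized gProcessedSignal.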

Row | Sequence | binding signal [log2 normalized intensity]
1 | TGCCCTTGACTTTTTGTGGGGGCAGATGTTGCCTAGGGAGATTAGAGTATCGGTCGA | 1.86
2 | AAGACTTCCTGGCCTCTCTGCAAATTTGCCGCCTAGGGAGATTAGAGTATCGGTCGA | -0.993
3 | CTCATGTGGTCCTAAAATTGACCTTTGATCGCCTAGGGAGATTAGAGTATCGGTCGA | 10.5
4 | CTCTGATCCTAGTCTTTGCCCCACTGCAAGGCCTAGGGAGATTAGAGTATCGGTCGA | 2.95
5 | CTGCAGTGTGACCTTTGCCTTCTTGACATCGCCTAGGGAGATTAGAGTATCGGTCGA | 5.94
6 | CCCTCGACCTTTGCCCTCCATAAGGGGGAGGCCTAGGGAGATTAGAGTATCGGTCGA | 6.24
7 | CCACTCTCATGGTCAATATTTTCTTTGTGCGCCTAGGGAGATTAGAGTATCGGTCGA | 1.63
8 | AGATGGGGTGAACTTTGGACCACATATAGAGCCTAGGGAGATTAGAGTATCGGTCGA | 7.14
9 | GAGTTTAGGCATTCTTAGACACAGTCTGAGGCCTAGGGAGATTAGAGTATCGGTCGA | -0.227
10 | TAACCCTACAGTCCTGCCACATCCCCCACAGCCTAGGGAGATTAGAGTATCGGTCGA | 4.26
11 | CAAATGAATAATCCCCTCCTGGACTTTGGTGCCTAGGGAGATTAGAGTATCGGTCGA | 4.73
12 | TGTCATCTAGACCTGGACTTGAAGCCAGACGCCTAGGGAGATTAGAGTATCGGTCGA | -0.168
13 | CCGTCCTGTCCTGGACTTTCCTTTGTTGGGGCCTAGGGAGATTAGAGTATCGGTCGA | 2.3
14 | CAAATAAACCTTTGACCAATTGACCCTATCGCCTAGGGAGATTAGAGTATCGGTCGA | 3.78
15 | GGTGGGCTGCTCCCAGTGCCCTTTGAACTCGCCTAGGGAGATTAGAGTATCGGTCGA | 8.32
16 | ATTCCTAAGTTCCAAAGGCCATCCACATTCGCCTAGGGAGATTAGAGTATCGGTCGA | 1.84
17 | CACTCAATGCAGCAGCATTGGACCCTCCCAGCCTAGGGAGATTAGAGTATCGGTCGA | 5.46
18 | GTTACCTTGGGGTCAAAGTACATCCCCTAAGCCTAGGGAGATTAGAGTATCGGTCGA | 6.4
19 | GACCTTTGGACTTGATAGAGTTTAAGTCTTGCCTAGGGAGATTAGAGTATCGGTCGA | 6.99
20 | ACTTTGGAACTCAGTTAATGTACAGAGTATGCCTAGGGAGATTAGAGTATCGGTCGA | 0.375
21 | TCATTCCCCTAGTATATTGGCTTGGCTGTGGCCTAGGGAGATTAGAGTATCGGTCGA | 2.58
22 | CCACTGGTGTAAGCTCTGGAGTCCAAAGGTGCCTAGGGAGATTAGAGTATCGGTCGA | 3.79

Row | Sequence | binding signal [log2 normalized intensity]
23 | TTCCCATTCATAAAATTACGCCACAGAGTTGCCTAGGGAGATTAGAGTATCGGTCGA | -0.871
24 | TCATGTTCAATATACAGTTGGTATTTAGTAGCCTAGGGAGATTAGAGTATCGGTCGA | 1.83
25 | GTCTTGAGCGCAAATGATCAAAGGTCGGTTGCCTAGGGAGATTAGAGTATCGGTCGA | 5.6
26 | GGGCTGAGGATGAGGACTTTGGTCTTATTAGCCTAGGGAGATTAGAGTATCGGTCGA | 3.74
27 | TGGCTGGCGGCTAGTGTACAGGTGACCTTTGCCTAGGGAGATTAGAGTATCGGTCGA | 7.2
28 | GGACTTCGAATGGTATGCTAGAGTACTTGGGCCTAGGGAGATTAGAGTATCGGTCGA | 1.23
29 | TTCCAGAGCCTTCAAAGGAAAGCAGGTGTTGCCTAGGGAGATTAGAGTATCGGTCGA | 0.55
30 | CACATTGCAGTATGCCCCCCCACCCCACACGCCTAGGGAGATTAGAGTATCGGTCGA | 6.96
31 | TACATTGAACTTTGAACACCTCTTCTTTCTGCCTAGGGAGATTAGAGTATCGGTCGA | 4.75
32 | ACCAGACTACCTCTTTAGGCTGGACTCTGAGCCTAGGGAGATTAGAGTATCGGTCGA | 3.96
33 | TGCAGCCCTGCCACTCTTTTTTAGACTTTGGCCTAGGGAGATTAGAGTATCGGTCGA | 3.72
34 | GAATCAATGCCTGATTCCAAAGTCCACTTTGCCTAGGGAGATTAGAGTATCGGTCGA | 6.91
35 | GTCAAAACTTTGTTTGAGTTCCAAAGTCCAGCCTAGGGAGATTAGAGTATCGGTCGA | 6.99
36 | GGAGAGGATGGGGACAAAGGTCAAGAAAGCGCCTAGGGAGATTAGAGTATCGGTCGA | 5.86
37 | TTGGACTTTGGTCATCCTTTACTTTCCCAAGCCTAGGGAGATTAGAGTATCGGTCGA | 5.18
38 | ACCTTTGCCTTCTTGACATCTCTCTCTGCAGCCTAGGGAGATTAGAGTATCGGTCGA | 1.17
39 | AAAGGGGAAAAGGTCAAATACCAAAATGTGGCCTAGGGAGATTAGAGTATCGGTCGA | 1.8
40 | GTTATCTATGGAACATGGACTTTGAACCTCGCCTAGGGAGATTAGAGTATCGGTCGA | 10.3
41 | GTGGTCATGTAGGTGTCTCAGGAATGTCCTGCCTAGGGAGATTAGAGTATCGGTCGA | 1.85
42 | ATGCCAGATGACCTTTGCCCTTGACTTTTTGCCTAGGGAGATTAGAGTATCGGTCGA | 8.55
43 | AGAACCTGCCCATGACCTTTGGACTGTGACGCCTAGGGAGATTAGAGTATCGGTCGA | 9.54
44 | GGGACTAGCCTTATCTCAGATGAGACTTTGGCCTAGGGAGATTAGAGTATCGGTCGA | 1.7

Row | Sequence | binding signal [log2 normalized intensity]
45 | CTGGGGCCACCCTCCTCTCTGGGTCAAAGGGCCTAGGGAGATTAGAGTATCGGTCGA | 4.74
46 | CCCGCAGTGAGGGACAAGGCTGTCCCCCATGCCTAGGGAGATTAGAGTATCGGTCGA | 1.6
47 | AAAAAACCCTAGAGATGTACACAGTTCAAAGCCTAGGGAGATTAGAGTATCGGTCGA | -0.874
48 | AGAAAGACATGTTTCTAACTGCCCGCATTCGCCTAGGGAGATTAGAGTATCGGTCGA | 0.246
49 | CTCATGTGGTCCTAAGACTGACCTTTGATCGCCTAGGGAGATTAGAGTATCGGTCGA | 10.1
50 | TCTGACCTCTTTCAAGCCTGAACAAACATGGCCTAGGGAGATTAGAGTATCGGTCGA | 0.93
51 | GGCTATACAATTCCAGCAAGGATGGGGGCAGCCTAGGGAGATTAGAGTATCGGTCGA | -0.832
52 | AGCCACCGCGCCCCGCCCCCAGTGCACCTTGCCTAGGGAGATTAGAGTATCGGTCGA | 5.11
53 | TTCCCTTGTTTACCTTGGTGTTTCTTTGATGCCTAGGGAGATTAGAGTATCGGTCGA | 1.68
54 | ACAGTTCTGATACATTGGACAACTGTACTTGCCTAGGGAGATTAGAGTATCGGTCGA | 2.1
55 | CAACTAGGGCAAAGGTTAGCTTGGACAGAGGCCTAGGGAGATTAGAGTATCGGTCGA | 2.72
56 | AGATCCGAAGTCTAGGACGTTATCAGCAGGGCCTAGGGAGATTAGAGTATCGGTCGA | 0.0613
57 | CCGGTTTGTTCCATGCCACAGAATCGCCCCGCCTAGGGAGATTAGAGTATCGGTCGA | 2.6
58 | TTGACCTTCGAACCCTTGCCATTTACATCAGCCTAGGGAGATTAGAGTATCGGTCGA | 5.38
59 | CATGTTAATTTAAATAACAAGGATAGCGTCGCCTAGGGAGATTAGAGTATCGGTCGA | -0.878
60 | CTGGATGACCTTTGTCCTGGCACAACTGGAGCCTAGGGAGATTAGAGTATCGGTCGA | 5.84
61 | CCAGGGACTTTGAACACTTCTTTGTTACTTGCCTAGGGAGATTAGAGTATCGGTCGA | 2.44
62 | TAGAAGCAGTGGGACAAAGGTCACAGGAAAGCCTAGGGAGATTAGAGTATCGGTCGA | 4.42
63 | ATATGAAAGAGCCATGGACTGCTGACCTTTGCCTAGGGAGATTAGAGTATCGGTCGA | 6.32
64 | TTTTCAACATATACTTTGAACTTGTTTTTTGCCTAGGGAGATTAGAGTATCGGTCGA | 2.27
65 | TTTCATCTTCTTAGCCTTTGAACCCCACACGCCTAGGGAGATTAGAGTATCGGTCGA | 4.78
66 | ATTGACAAAGACCAGTGCTCTTTCTTCTCTGCCTAGGGAGATTAGAGTATCGGTCGA | -0.734

Row | Sequence | binding signal [log2 normalized intensity]
67 | AGTCCCTGTCCCTTCTTGGCAAGTTAATGTGCCTAGGGAGATTAGAGTATCGGTCGA | 1.94
68 | TTCTGTCCTCTCAAAGTCCACCCGGCCAGCGCCTAGGGAGATTAGAGTATCGGTCGA | 4.04
69 | ACGTCTGTTAACCAAGATACTGGGTCAGAGGCCTAGGGAGATTAGAGTATCGGTCGA | 1.11
70 | ATTTGACCCTTGGCCAGGTGCAGTGGCTCAGCCTAGGGAGATTAGAGTATCGGTCGA | 2.99
71 | CCTGACCTGCCCTTTGTCCCTCCTGCTAGTGCCTAGGGAGATTAGAGTATCGGTCGA | 3.3
72 | CTAGGAAACTGACCTTTGCTCATGACTATTGCCTAGGGAGATTAGAGTATCGGTCGA | 5.53
73 | TCTAAGACCCATCCCTCAGGGTCCATATCCGCCTAGGGAGATTAGAGTATCGGTCGA | 2.84
74 | GGAACCCCACCCCCACGCCCCCCAGCGGAAGCCTAGGGAGATTAGAGTATCGGTCGA | 7.16
75 | TGGGCACTGTCCTAGGTGCTGAAGATGCAAGCCTAGGGAGATTAGAGTATCGGTCGA | -0.724
76 | TGTGAAGAGTGTGGACTTTCACCTCCACCAGCCTAGGGAGATTAGAGTATCGGTCGA | 6.06
77 | GTGACCTTTGACCTCAGAGAGCCGGAAACTGCCTAGGGAGATTAGAGTATCGGTCGA | 7.21
78 | TTGCCATGACCTTTGAAGCCCAGAACACTCGCCTAGGGAGATTAGAGTATCGGTCGA | 3.59
79 | GAGTCTGTTGTCTAACATTTTTGACCTTCAGCCTAGGGAGATTAGAGTATCGGTCGA | 4.09
80 | TGCCCTTTGTCCAGGGTGAGAGGGACCCTTGCCTAGGGAGATTAGAGTATCGGTCGA | 2.41
81 | GGTGTTAAAATAACGACCTTTGGGCTAAAAGCCTAGGGAGATTAGAGTATCGGTCGA | 3.81
82 | AAAGAGATTGGACTTTGGCCTGTGAATCCAGCCTAGGGAGATTAGAGTATCGGTCGA | 8.37
83 | CTGACCTCTTTTGGATTTTTCCATATCTGTGCCTAGGGAGATTAGAGTATCGGTCGA | 1.74
84 | ATGGTCAGTGTTGATAAGAAAGCTGCAGTCGCCTAGGGAGATTAGAGTATCGGTCGA | 0.747
85 | CGAACCTGTCTCCAGAGGACTTGCGGTGTTGCCTAGGGAGATTAGAGTATCGGTCGA | 0.482
